Results reported in the supplement of paper PMC10849652.
Of roughly 7,900 targets only a part is listed; those with a hit were picked by preference. About 0.6% of all pairs of compound and target were hits. Unmarked numbers belong to inactive results.

Legend:
Experiment in all cases: log2 fold change, soluble protein after heating vs DMSO (PISA); higher = thermal stabilisation; K562 cells, 10 uM, 30 min; active = over 0.2 and 3.5 SD of the protein, either way, in both replicates (recomputed)
[1] = compound: C1=CC=C(C=C1)[C@H](COC2=CC3=C(C=C2)NC(=O)N3)NC(=O)C4=CC=CN(C4=O)CC5=CC(=C(C=C5)F)F
Outline: (§1)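 Soluble protein was quantified by TMTpro 16plex LC-MS/MS after channel sums were equalised. It was obtained as the supernatant after 21,000xg for 90 min from pooled aliquots of K562 cells (2×10^6 cells/mL, 10 μM compound, 30 min) heated for 3 min across 48°C-58°C and extracted in PBS with 0.5% NP-40 at 4°C. Thermal stability values are relative to control samples and come from duplicates. They are given as log2 fold changes.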

[2] = compound: CC1=C(SC2=C1C(=N[C@H](C3=NN=C(N32)C)CC(=O)N)C4=CC=C(C=C4)Cl)C
Outline: as §1

[3] = compound: CC1=C2C(=CC=C1)N=C(N(C2=O)C3=CC=CC=C3C)CN4C=NC5=C(N=CN=C54)N
Outline: as §1

[4] = compound: Cc1sc2c(c1C)C(c1ccc(Cl)cc1)=N[C@@H](CC(=O)OC(C)(C)C)c1nnc(C)n1-2
Outline: as §1

[5] = compound: c1ccc([C@@H]2C[C@H]2NC2CCNCC2)cc1
Outline: as §1

UniProt Q9BXW9, sequence (Q9BXW9 whole entry, looked up): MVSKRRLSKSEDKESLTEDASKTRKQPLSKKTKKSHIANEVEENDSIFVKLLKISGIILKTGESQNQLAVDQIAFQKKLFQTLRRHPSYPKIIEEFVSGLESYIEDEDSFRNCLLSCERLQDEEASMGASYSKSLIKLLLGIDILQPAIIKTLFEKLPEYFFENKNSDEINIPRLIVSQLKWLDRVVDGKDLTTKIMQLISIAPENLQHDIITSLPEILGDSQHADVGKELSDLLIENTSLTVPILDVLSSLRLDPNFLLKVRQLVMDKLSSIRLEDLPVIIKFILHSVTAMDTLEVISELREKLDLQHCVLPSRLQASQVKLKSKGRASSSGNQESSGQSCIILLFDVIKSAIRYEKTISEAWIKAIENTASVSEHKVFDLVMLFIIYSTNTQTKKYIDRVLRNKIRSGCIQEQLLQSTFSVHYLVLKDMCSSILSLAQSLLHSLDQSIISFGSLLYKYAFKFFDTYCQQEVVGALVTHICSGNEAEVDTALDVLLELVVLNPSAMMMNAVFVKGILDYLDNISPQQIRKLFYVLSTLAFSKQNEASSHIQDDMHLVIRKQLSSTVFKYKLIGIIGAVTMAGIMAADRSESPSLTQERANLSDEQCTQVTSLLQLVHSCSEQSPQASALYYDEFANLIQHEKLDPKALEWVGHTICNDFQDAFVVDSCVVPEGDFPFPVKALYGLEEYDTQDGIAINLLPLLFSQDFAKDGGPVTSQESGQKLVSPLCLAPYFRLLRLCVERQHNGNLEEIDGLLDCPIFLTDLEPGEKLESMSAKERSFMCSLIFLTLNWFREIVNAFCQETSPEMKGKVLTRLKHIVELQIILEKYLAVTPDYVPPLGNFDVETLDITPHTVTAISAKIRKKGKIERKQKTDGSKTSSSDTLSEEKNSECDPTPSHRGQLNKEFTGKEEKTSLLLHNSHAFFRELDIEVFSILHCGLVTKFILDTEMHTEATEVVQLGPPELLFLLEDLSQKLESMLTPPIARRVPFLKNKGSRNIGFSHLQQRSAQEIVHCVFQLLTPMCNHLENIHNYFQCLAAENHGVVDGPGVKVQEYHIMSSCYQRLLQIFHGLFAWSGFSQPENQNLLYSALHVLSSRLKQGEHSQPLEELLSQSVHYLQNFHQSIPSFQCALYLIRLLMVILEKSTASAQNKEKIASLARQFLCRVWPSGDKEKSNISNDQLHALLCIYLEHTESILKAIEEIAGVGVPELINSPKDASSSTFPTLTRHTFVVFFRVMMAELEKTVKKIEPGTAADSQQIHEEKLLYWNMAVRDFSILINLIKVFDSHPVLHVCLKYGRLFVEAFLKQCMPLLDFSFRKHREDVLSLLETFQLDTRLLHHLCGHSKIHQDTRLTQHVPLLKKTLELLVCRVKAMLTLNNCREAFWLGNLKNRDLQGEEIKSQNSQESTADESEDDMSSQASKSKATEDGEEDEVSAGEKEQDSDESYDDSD
UniProt P06865, sequence (P06865 whole entry, looked up): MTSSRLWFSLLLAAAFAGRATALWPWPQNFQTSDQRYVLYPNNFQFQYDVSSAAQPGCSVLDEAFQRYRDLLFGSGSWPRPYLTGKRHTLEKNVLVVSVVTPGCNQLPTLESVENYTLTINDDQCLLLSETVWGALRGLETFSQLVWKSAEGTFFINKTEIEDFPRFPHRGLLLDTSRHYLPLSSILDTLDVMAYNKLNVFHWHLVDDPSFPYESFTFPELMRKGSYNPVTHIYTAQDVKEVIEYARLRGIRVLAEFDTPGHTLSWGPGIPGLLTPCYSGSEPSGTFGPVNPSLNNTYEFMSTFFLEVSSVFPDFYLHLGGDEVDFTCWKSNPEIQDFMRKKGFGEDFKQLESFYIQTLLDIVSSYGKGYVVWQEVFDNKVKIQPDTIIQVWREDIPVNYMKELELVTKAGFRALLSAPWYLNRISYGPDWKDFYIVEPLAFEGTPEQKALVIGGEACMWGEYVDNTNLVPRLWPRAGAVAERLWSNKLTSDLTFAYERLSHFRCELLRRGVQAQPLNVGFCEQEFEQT
UniProt O14893, sequence (O14893 whole entry, looked up): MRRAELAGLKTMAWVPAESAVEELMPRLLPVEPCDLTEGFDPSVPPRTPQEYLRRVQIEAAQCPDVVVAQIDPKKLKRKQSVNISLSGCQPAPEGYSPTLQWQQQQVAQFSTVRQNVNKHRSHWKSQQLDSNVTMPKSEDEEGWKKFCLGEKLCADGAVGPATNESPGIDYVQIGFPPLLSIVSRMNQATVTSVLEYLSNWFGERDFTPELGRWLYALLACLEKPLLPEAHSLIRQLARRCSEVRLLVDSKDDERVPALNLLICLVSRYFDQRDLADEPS
UniProt P62879, sequence (P62879 whole entry, looked up): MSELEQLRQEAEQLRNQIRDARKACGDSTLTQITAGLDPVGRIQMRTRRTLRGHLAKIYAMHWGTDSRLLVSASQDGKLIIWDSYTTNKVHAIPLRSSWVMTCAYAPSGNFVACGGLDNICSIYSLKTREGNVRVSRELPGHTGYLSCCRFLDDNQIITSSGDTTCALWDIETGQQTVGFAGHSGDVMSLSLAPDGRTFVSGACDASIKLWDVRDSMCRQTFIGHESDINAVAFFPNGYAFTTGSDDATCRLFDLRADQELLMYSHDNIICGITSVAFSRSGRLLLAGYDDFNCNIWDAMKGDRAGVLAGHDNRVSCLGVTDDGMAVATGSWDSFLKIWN
UniProt Q13907, sequence (Q13907 whole entry, looked up): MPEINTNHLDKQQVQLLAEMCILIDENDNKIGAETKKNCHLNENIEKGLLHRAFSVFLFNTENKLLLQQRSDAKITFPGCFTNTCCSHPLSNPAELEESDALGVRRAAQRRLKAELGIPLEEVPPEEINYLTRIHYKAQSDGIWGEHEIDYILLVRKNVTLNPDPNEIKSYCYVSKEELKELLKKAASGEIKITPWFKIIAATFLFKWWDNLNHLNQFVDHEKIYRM
UniProt O14526, sequence (O14526 whole entry, looked up): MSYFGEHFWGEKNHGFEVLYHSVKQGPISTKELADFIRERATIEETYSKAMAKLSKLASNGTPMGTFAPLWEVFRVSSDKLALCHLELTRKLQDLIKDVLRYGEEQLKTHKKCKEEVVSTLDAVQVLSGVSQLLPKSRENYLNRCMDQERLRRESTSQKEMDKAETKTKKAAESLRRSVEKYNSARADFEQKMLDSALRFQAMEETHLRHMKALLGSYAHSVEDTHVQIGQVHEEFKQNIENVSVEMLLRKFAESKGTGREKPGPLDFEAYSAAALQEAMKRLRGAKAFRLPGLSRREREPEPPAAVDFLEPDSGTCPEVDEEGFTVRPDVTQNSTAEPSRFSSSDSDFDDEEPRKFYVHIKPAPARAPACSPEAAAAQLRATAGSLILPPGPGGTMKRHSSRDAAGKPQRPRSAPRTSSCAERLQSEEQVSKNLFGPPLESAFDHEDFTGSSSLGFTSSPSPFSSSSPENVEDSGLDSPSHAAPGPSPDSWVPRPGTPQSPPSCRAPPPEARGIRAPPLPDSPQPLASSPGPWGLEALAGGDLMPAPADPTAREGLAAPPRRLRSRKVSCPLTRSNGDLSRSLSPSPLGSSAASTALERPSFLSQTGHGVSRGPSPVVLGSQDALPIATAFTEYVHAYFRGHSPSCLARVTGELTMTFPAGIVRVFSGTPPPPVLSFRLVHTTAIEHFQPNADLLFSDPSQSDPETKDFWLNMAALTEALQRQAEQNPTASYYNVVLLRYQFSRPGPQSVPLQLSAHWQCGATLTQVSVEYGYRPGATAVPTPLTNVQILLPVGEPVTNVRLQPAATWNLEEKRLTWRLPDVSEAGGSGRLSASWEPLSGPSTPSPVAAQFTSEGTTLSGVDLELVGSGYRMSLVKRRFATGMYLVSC
UniProt P13807, sequence (P13807 whole entry, looked up): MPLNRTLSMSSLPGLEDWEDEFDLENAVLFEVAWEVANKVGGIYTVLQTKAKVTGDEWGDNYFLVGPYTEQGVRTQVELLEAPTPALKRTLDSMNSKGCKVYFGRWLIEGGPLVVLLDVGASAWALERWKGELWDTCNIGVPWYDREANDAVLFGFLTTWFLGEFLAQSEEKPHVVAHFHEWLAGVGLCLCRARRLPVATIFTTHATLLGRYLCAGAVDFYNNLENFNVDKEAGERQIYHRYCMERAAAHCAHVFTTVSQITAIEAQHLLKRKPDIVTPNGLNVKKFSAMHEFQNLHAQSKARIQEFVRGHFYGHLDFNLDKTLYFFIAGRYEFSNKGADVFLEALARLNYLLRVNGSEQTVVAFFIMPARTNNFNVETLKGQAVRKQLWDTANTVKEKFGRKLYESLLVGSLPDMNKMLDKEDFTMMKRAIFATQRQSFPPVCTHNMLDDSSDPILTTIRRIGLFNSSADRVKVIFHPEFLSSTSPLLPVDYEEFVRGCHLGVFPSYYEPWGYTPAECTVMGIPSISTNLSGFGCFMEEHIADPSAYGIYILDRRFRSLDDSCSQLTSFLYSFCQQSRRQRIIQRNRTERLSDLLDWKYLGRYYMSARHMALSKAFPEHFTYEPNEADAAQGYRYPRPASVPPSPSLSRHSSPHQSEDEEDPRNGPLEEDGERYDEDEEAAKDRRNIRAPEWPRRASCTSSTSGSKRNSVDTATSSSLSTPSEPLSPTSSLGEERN
UniProt P0CL80, sequence (P0CL80 whole entry, looked up): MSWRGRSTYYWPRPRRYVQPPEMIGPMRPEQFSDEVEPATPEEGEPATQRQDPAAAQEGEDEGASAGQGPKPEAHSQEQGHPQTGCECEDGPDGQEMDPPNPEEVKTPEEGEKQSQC
UniProt Q9UK97, sequence (Q9UK97 whole entry, looked up): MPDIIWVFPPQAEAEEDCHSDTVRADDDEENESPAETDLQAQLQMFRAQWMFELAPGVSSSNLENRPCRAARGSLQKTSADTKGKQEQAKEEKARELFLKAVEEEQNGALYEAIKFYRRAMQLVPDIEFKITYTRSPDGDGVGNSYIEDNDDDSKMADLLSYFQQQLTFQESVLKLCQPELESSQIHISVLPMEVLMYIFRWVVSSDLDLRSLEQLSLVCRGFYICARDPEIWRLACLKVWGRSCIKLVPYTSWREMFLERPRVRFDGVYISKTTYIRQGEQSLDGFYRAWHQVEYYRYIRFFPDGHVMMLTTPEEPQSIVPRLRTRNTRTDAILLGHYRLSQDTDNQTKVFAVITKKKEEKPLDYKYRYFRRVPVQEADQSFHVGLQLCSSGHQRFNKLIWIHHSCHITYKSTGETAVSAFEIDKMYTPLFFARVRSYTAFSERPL

HSPA8 (UniProt E9PK54) gave a log2 fold change [1] of 0.004, a log2 fold change [2] of -0.108 and a log2 fold change [3] of 0.037. It also gave a log2 fold change [4] of 0.099 and a log2 fold change [5] of -0.001.
For GNG5 (UniProt P63218), the log2 fold change [1] was 0.044, the log2 fold change [2] was 0.063 and the log2 fold change [3] was 0.012. The log2 fold change [4] was -0.064 and the log2 fold change [5] was 0.018.
For GSTT1 (UniProt P30711), the log2 fold change [1] was 0.032, the log2 fold change [2] was 0.121 and the log2 fold change [3] was 0.165. It also gave a log2 fold change [4] of -0.146 and a log2 fold change [5] of 0.026.
Work on GAGE12F (UniProt P0CL80) yielded a log2 fold change [1] of -0.016, a log2 fold change [2] of 0.137 and a log2 fold change [3] of 0.109. The log2 fold change [4] was -0.089 and the log2 fold change [5] was 0.012.
HADHA (UniProt P40939) was tested, and the log2 fold change [1] was -0.218, the log2 fold change [2] was 0.254 and the log2 fold change [3] was 0.214. The log2 fold change [4] was 0.256 and the log2 fold change [5] was -0.051.
Target GNB2 (UniProt P62879) has a log2 fold change [1] of 0.025, a log2 fold change [2] of 0.045 and a log2 fold change [3] of 0.029. The log2 fold change [4] was -0.09 and the log2 fold change [5] was -0.015.
GALK1 isoform 2 (UniProt P51570) gave a log2 fold change [1] of -0.02, a log2 fold change [2] of 0.016 and a log2 fold change [3] of -0.065. It also gave a log2 fold change [4] of -0.024 and a log2 fold change [5] of -0.007.
Work on GPX4 (UniProt P36969) yielded a log2 fold change [1] of 0.029, a log2 fold change [2] of 0.001 and a log2 fold change [3] of 0.017. It also gave a log2 fold change [4] of -0.064 and a log2 fold change [5] of 0.028.
FIS1 (UniProt Q9Y3D6) gave a log2 fold change [1] of 0.047, a log2 fold change [2] of 0.021 and a log2 fold change [3] of 0.035. The log2 fold change [4] was -0.081 and the log2 fold change [5] was -0.011.
With GTF2E1 (UniProt P29083) the log2 fold change [1] was -0.086, the log2 fold change [2] was 0.089 and the log2 fold change [3] was 0.136. For the same target, the log2 fold change [4] was -0.052 and the log2 fold change [5] was 0.034.
For FKBP3 (UniProt Q00688), the log2 fold change [1] was 0.014, the log2 fold change [2] was 0.003 and the log2 fold change [3] was 0.01. It also gave a log2 fold change [4] of 0.011 and a log2 fold change [5] of -0.016.
Work on HK2 (UniProt P52789) yielded a log2 fold change [1] of -0.006, a log2 fold change [2] of 0.045 and a log2 fold change [3] of 0.007. For the same target, the log2 fold change [4] was -0.025 and the log2 fold change [5] was -0.016.
FANCD2 isoform 1 (UniProt Q9BXW9) showed a log2 fold change [1] of -0.018, a log2 fold change [2] of 0.068 and a log2 fold change [3] of 0.159. It also gave a log2 fold change [4] of -0.041 and a log2 fold change [5] of -0.009.
In the case of HEXA (UniProt P06865), the log2 fold change [1] is reported as 0.042, the log2 fold change [2] is reported as -0.004 and the log2 fold change [3] is reported as 0.052. The log2 fold change [4] was -0.018 and the log2 fold change [5] was 0.024.
GSTO1 (UniProt P78417) was tested, and the log2 fold change [1] was -0.024, the log2 fold change [2] was 0.028 and the log2 fold change [3] was -0.002. It also gave a log2 fold change [4] of -0.013 and a log2 fold change [5] of 0.007.
Target FMC1 (UniProt Q96HJ9) has a log2 fold change [1] of 0.009, a log2 fold change [2] of 0.06 and a log2 fold change [3] of 0.044. The log2 fold change [4] was 0 and the log2 fold change [5] was -0.002.
GDI1 (UniProt P31150) showed a log2 fold change [1] of -0.025, a log2 fold change [2] of 0.054 and a log2 fold change [3] of 0.043. It also gave a log2 fold change [4] of -0.022 and a log2 fold change [5] of -0.025.
For GLS (UniProt O94925), the log2 fold change [1] was -0.022, the log2 fold change [2] was 0.114 and the log2 fold change [3] was 0.138. For the same target, the log2 fold change [4] was 0.013 and the log2 fold change [5] was 0.082.
Target FBXO9 (UniProt Q9UK97) has a log2 fold change [1] of -0.011, a log2 fold change [2] of 0.23 and a log2 fold change [3] of 0.016. The log2 fold change [4] was 0.161 and the log2 fold change [5] was 0.07.
For IFT80 isoform 3 (UniProt Q9P2H3), the log2 fold change [1] was -0.011, the log2 fold change [2] was 0.052 and the log2 fold change [3] was 0.083. For the same target, the log2 fold change [4] was -0.036 and the log2 fold change [5] was -0.027.
In the case of GABARAPL2 (UniProt P60520), the log2 fold change [1] is reported as 0.037, the log2 fold change [2] is reported as 0.035 and the log2 fold change [3] is reported as 0.039. For the same target, the log2 fold change [4] was -0.038 and the log2 fold change [5] was -0.055.
In the case of H3-3A (UniProt P84243), the log2 fold change [1] is reported as -0.004, the log2 fold change [2] is reported as 0.053 and the log2 fold change [3] is reported as 0.154. It also gave a log2 fold change [4] of -0.058 and a log2 fold change [5] of -0.102.
Target HP1BP3 (UniProt Q5SSJ5) has a log2 fold change [1] of 0.015, a log2 fold change [2] of -0.04 and a log2 fold change [3] of 0.087. It also gave a log2 fold change [4] of 0.142 and a log2 fold change [5] of 0.011.
In the case of GEMIN2 (UniProt O14893), the log2 fold change [1] is reported as 0.044, the log2 fold change [2] is reported as 0.013 and the log2 fold change [3] is reported as -0.049. For the same target, the log2 fold change [5] was 0.025.
Work on FOXO3 (UniProt O43524) yielded a log2 fold change [2] of 0.065, a log2 fold change [3] of 0.012 and a log2 fold change [4] of 0.125. It also gave a log2 fold change [5] of -0.039.
With GGT7 (UniProt Q9UJ14) the log2 fold change [1] was 0.028, the log2 fold change [2] was -0.055 and the log2 fold change [3] was -0.069. For the same target, the log2 fold change [4] was 0.026 and the log2 fold change [5] was 0.032.
Work on FCF1 (UniProt Q9Y324) yielded a log2 fold change [3] of -0.362 and a log2 fold change [4] of 0.248.
Work on GREB1 (UniProt Q4ZG55) yielded a log2 fold change [2] of 0.095, a log2 fold change [3] of 0.175 and a log2 fold change [4] of 0.037. For the same target, the log2 fold change [5] was -0.1.
In the case of HRC (UniProt P23327), the log2 fold change [1] is reported as 0.026, the log2 fold change [2] is reported as -0.042 and the log2 fold change [3] is reported as 0.055. It also gave a log2 fold change [4] of 0.014 and a log2 fold change [5] of 0.033.
For GSE1 (UniProt Q14687), the log2 fold change [1] was -0.151, the log2 fold change [2] was 0.029 and the log2 fold change [3] was 0.008. The log2 fold change [5] was 1.45 (active).
FIZ1 (UniProt Q96SL8) showed a log2 fold change [2] of -0.297, a log2 fold change [3] of -0.097 and a log2 fold change [5] of 0.044.
HNRNPK isoform 3 (UniProt P61978) gave a log2 fold change [1] of 0.014, a log2 fold change [3] of 0.074 and a log2 fold change [4] of 0.061.
GOLGA6B (UniProt A6NDN3) showed a log2 fold change [1] of 0.043 and a log2 fold change [3] of 0.19.
For GAK (UniProt O14976), the log2 fold change [2] was 0.095, the log2 fold change [3] was -0.032 and the log2 fold change [4] was 0.078. The log2 fold change [5] was -0.209.
With HS1BP3 (UniProt Q53T59) the log2 fold change [1] was -0.046, the log2 fold change [2] was 0.087 and the log2 fold change [3] was -0.001. For the same target, the log2 fold change [5] was -0.203.
Target GOLGB1 isoform 2 (UniProt Q14789) has a log2 fold change [1] of 0.045, a log2 fold change [2] of -0.024 and a log2 fold change [3] of 0.018. The log2 fold change [4] was 0.013 and the log2 fold change [5] was 0.045.
IGF2 isoform 3 (UniProt P01344) showed a log2 fold change [3] of 0.077.
Target FYB1 isoform 3 (UniProt O15117) has a log2 fold change [1] of -0.09, a log2 fold change [3] of 0.005 and a log2 fold change [4] of -0.017.
HSD17B12 (UniProt Q53GQ0) showed a log2 fold change [1] of 0.013, a log2 fold change [2] of 0.061 and a log2 fold change [3] of 0.066. The log2 fold change [4] was 0.042 and the log2 fold change [5] was -0.008.
For FHOD1 (UniProt Q9Y613), the log2 fold change [1] was -0.033, the log2 fold change [2] was -0.065 and the log2 fold change [3] was 0.086. For the same target, the log2 fold change [5] was -0.034.
With IDI1 isoform 2 (UniProt Q13907) the log2 fold change [1] was -0.024, the log2 fold change [2] was 0.024 and the log2 fold change [3] was 0.037. For the same target, the log2 fold change [4] was 0.003 and the log2 fold change [5] was -0.007.
FCHO1 (UniProt O14526) was tested, and the log2 fold change [2] was 0.013, the log2 fold change [3] was 0.125 and the log2 fold change [4] was 0.022. For the same target, the log2 fold change [5] was -0.065.
ICMT (UniProt O60725) gave a log2 fold change [1] of 0.047, a log2 fold change [3] of 0.115 and a log2 fold change [4] of 0.07.
With GAB2 (UniProt Q9UQC2) the log2 fold change [2] was 0.153, the log2 fold change [3] was -0.059 and the log2 fold change [4] was 0.396. For the same target, the log2 fold change [5] was -0.034.
HNRNPUL1 (UniProt M0R247) gave a log2 fold change [2] of 0.079, a log2 fold change [4] of 0.204 and a log2 fold change [5] of 0.122.
GTF3C5 isoform 3 (UniProt Q9Y5Q8) gave a log2 fold change [1] of -0.097, a log2 fold change [2] of -0.082 and a log2 fold change [3] of 0.103. The log2 fold change [4] was 0.049 and the log2 fold change [5] was -0.159.
IDH3A isoform 2 (UniProt P50213) was tested, and the log2 fold change [1] was 0.118, the log2 fold change [2] was 0.251 and the log2 fold change [4] was -0.069. For the same target, the log2 fold change [5] was -0.059.
In the case of GPS2 (UniProt Q13227), the log2 fold change [1] is reported as 0.015, the log2 fold change [3] is reported as 0 and the log2 fold change [4] is reported as 0.039.
In the case of FMR1 (UniProt Q06787), the log2 fold change [2] is reported as -0.237 and the log2 fold change [5] is reported as -0.038.
Work on GYS1 (UniProt P13807) yielded a log2 fold change [1] of 0.007, a log2 fold change [2] of -0.13 and a log2 fold change [3] of -0.02. The log2 fold change [4] was 0.023 and the log2 fold change [5] was 0.054.
GSTP1 (UniProt P09211) was tested, and the log2 fold change [1] was -0.013, the log2 fold change [2] was 0.039 and the log2 fold change [3] was 0.005. It also gave a log2 fold change [4] of -0.013 and a log2 fold change [5] of -0.016.
HMGCR isoform 3 (UniProt P04035) was tested, and the log2 fold change [1] was -0.011, the log2 fold change [2] was 0.034 and the log2 fold change [3] was 0.045. It also gave a log2 fold change [4] of 0.111 and a log2 fold change [5] of 0.043.
